Data from PubChem BioAssay.
Activity calls are given as the source filed them.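 How the source made its calls: active means inhibition over a set limit, the all-compound mean plus 3 SD, in both replicate runs; inconclusive means over that limit in just one replicate run; inactive means at or under that limit in both runs.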

test: inhibitors of the yeast RAM network, pilot screen, dse1pr::URA3 reporter, 5-FOA selection (AID 869);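 further: 0% = DMSO wells with no growth and 100% = 10 µM 1-NA-PP1 with full growth; RAM network block rescues cells from 5-FOA so hits raise OD615 growth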; settings: S. cerevisiae dse1pr::URA3 5-FOA growth, OD615, 2 d; at 10 µM; stronger effect = higher value; strain carries analog-sensitive mutant Cbk1 kinase

inhibition, inactive:
CCCOC(=O)c1ccc(NC(=O)CCC(=O)OCC)cc1 2.24%, Cc1ccc(-c2nn(-c3ccccc3)cc2C2SCC(=O)N2Cc2ccccc2)o1 (stereo not drawn) 0.94%, CN(C)c1ccc(-c2noc(C3CCN(S(=O)(=O)c4cccc(Cl)c4)CC3)n2)cc1 2.6%, COc1cc(OC)c(NC(=O)CS(=O)(=O)Cc2nc(-c3ccc(C)cc3)oc2C)cc1Cl 1.96%, COC(=O)c1c(NC(=O)C2CC2)sc2c1CCCC2 1.37%, CCN1CCN(CC(=O)Nc2cccc(C)c2)C(=O)C1=O 1.27%, CN(C)c1ccc(CN(C)C2CCCCC2)cc1 1.46%, Cc1c(S(=O)(=O)N2CCc3ccccc3C2)c(=O)n(C)c(=O)n1C 2.17%, CCOC(=O)C1Cn2c(nc3c(c2=O)C2(CCCC2)Cc2ccccc2-3)S1 (stereo not drawn) 2.23%, Cc1cccc(-c2noc(CN(C(=O)c3c(-c4ccccc4Cl)noc3C)C(C)C)n2)c1 0.585%, CCOC(=O)c1cc2c(=O)n3ccccc3nc2n(Cc2ccco2)c1=NC(=O)c1cccnc1 1.91%, Cc1ccc(C)c(C(=O)Nc2c(C(N)=O)oc3ccccc23)c1 0.595%, Clc1ccccc1-c1nnc2sc(-c3ccncc3)nn12 0.635%, COC(=O)c1ccc2c(c1)N(Cc1ccccc1F)C(=O)c1ccccc1S2=O (stereo not drawn) 1.02%, COc1ccccc1-n1c(CNC(=O)c2ccccc2)nnc1SCC(=O)Nc1nnc(C)s1 1.05%, CCOC(=O)C1=C(N)OC2=C(C(=O)CC(C)(C)C2)C1C1CCCCC1 (stereo not drawn) 1.4%, CCCc1nnc(NC(=O)c2ccncc2)s1 1.42%, CC(C)Oc1ccc(NC(=O)Oc2ccccc2)cc1 2.38%, CCOC(=O)c1[nH]c(C)c(C(=O)N2CCOCC2)c1C 3.29%, Nc1ccc(S(=O)(=O)N2CCCc3ccccc32)cc1 1.49%, CCc1ccccc1S(=O)(=O)Cc1ccc(C(=O)N2CCN(c3ccccc3OC)CC2)o1 1.31%, COc1ccc(OCCn2c(NC(=O)c3ccco3)nc3ccccc32)cc1 3.36%, COc1cc2c(cc1OC)C(C)N(C(=O)c1cc3ccccc3o1)CC2 (stereo not drawn) 1.52%, O=C(Cn1c(=O)sc2ccccc21)NCc1ccccn1 1.19%, CCn1c(C(C)NC(=O)c2cccc(C)c2)nc2ccccc21 (stereo not drawn) 2.54%, CN1CSC2=C(C#N)C(c3cccc(OCc4ccccc4)c3)CC(=O)N2C1 (stereo not drawn) 0.785%, Cc1cccc(N2CCN(C(=O)c3cc4c(C)nc5ccccc5c4o3)CC2)c1C -1.31%, c1ccc(CNc2ncnc3nc[nH]c23)nc1 1.71%
